# Several values for one entry are separate records, joined by “and”; a condition that tells them apart may be missing. Equal values may be shown once. Records with an inconclusive call do not appear. Activity calls are given as the source filed them. Calls follow the shape of the dose curve; as a rule, active = well fitted curve in the direction sought with a large enough effect in the repeat runs; inconclusive = weak or mixed curves; inactive = no such curve, though single readings can be large; an effect the other way counts as inactive or inconclusive.
# Target: Nuclear receptor subfamily 1 group I member 2 (Homo sapiens) (UniProt O75469)
# Assay: Human pregnane X receptor (PXR) activation by small molecules, qHTS assay (AID 1346985); also: nearly all actives have a fitted effect of over 40% in size
# Settings: DPX-2 HepG2 CYP3A4-luciferase, 24 h; series mostly up to 38.3 µM
# In short: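 DPX-2 cells (HepG2 co-transfected with a PXR response element and a CYP3A4-promoter luciferase construct) were seeded at 2,000 per well, rested 5 hr at 37C, then exposed to DMSO-dissolved compounds for 24 hr. Activation was read as luciferase luminescence.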
# Potency is read from the fitted curve at half-maximal effect.
row,Compound,Potency
1,CCOc1ccc2nc3cc(N)ccc3c(N)c2c1,inactive
2,CC[C@@]1(O)C(=O)OCc2c1cc1n(c2=O)Cc2cc3c(CN(C)C)c(O)ccc3nc2-1,inactive
3,O=C(Nc1ccc(Oc2ccc(Cl)cc2)c(Cl)c1)c1cc(I)cc(I)c1O,22.4 µM (active)
4,Cc1cccc(CN2CCN(C(c3ccccc3)c3ccc(Cl)cc3)CC2)c1 (stereo unspecified),inactive
5,CC(=O)N1CCN(c2ccc(OC[C@H]3CO[C@](Cn4ccnc4)(c4ccc(Cl)cc4Cl)O3)cc2)CC1,inactive
6,CCCC(=O)OC[C@@H](OC(=O)CCC)[C@@H](OC(=O)CCC)[C@H](Cn1c2nc(=O)[nH]c(=O)c-2nc2cc(C)c(C)cc21)OC(=O)CCC,inactive
7,CCN(CC)CCCC(C)Nc1c2ccc(Cl)cc2nc2ccc(OC)cc12 (stereo unspecified),inactive
8,C[C@@H]1C[C@H]2[C@@H]3CCC4=CC(=O)C=C[C@]4(C)[C@@]3(Cl)[C@@H](O)C[C@]2(C)[C@@]1(OC(=O)c1ccco1)C(=O)CCl,4.47 µM (active)
9,N/C(=N\N=C\c1ccc(Cl)cc1)N/N=C/c1ccc(Cl)cc1,inactive

# Target: Cytochrome P450 2D6 (Homo sapiens) (UniProt P10635)
# Assay: Cytochrome P450 Family 2 Subfamily D Member 6 (CYP2D6) small molecule antagonists: luciferase reporter qHTS assay (AID 1671196); also: nearly all actives have a fitted effect of over 50% in size
# Settings: P450-Glo CYP2D6 enzyme assay, luciferin luminescence, 1 h; series mostly up to 115 µM
# In short: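 P450-Glo format: CYP2D6 converts a proluciferin substrate to luciferin in an NADPH-driven reaction lasting 1 h at room temperature. Light output, proportional to CYP2D6 activity, reflects interference by test chemicals.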
# Cytochrome P450 2D6 (Homo sapiens), sequence (P10635 whole entry, looked up): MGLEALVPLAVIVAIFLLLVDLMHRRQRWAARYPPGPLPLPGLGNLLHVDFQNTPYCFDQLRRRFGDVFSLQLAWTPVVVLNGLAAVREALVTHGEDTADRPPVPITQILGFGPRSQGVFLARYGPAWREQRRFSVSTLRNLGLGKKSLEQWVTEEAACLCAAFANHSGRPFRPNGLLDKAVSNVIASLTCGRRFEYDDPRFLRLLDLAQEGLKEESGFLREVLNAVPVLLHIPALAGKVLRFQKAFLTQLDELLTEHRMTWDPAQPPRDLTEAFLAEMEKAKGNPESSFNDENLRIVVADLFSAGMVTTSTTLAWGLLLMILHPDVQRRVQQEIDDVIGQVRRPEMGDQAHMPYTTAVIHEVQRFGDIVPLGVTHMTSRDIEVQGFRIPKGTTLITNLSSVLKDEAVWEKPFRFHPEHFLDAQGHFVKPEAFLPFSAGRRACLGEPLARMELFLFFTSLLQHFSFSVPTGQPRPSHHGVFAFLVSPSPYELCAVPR
row,Compound,Potency
1,CCCCN(CCCC)c1ccc(C(=O)c2ccccc2C(=O)O)c(O)c1,inactive
2,CCCCCCCCS(=O)C(C)Cc1ccc2c(c1)OCO2 (stereo unspecified),64.6 µM (active)
3,CCOc1ccc2nc3cc(N)ccc3c(N)c2c1,15.5 µM (active)
4,OCCN(CCO)c1nc(N2CCCCC2)c2nc(N(CCO)CCO)nc(N3CCCCC3)c2n1,9.77 µM (active)
5,C/C=C1/C(=O)C[C@H]2[C@@H]3CCC4=CC(=O)CC[C@]4(C)[C@H]3CC[C@]12C,inactive
6,CCC(C)Nc1ccc(NC(C)CC)cc1 (stereo unspecified),2.88 µM (active)
7,CC[C@@]1(O)C(=O)OCc2c1cc1n(c2=O)Cc2c-1nc1ccccc1c2/C=N/OC(C)(C)C,inactive
8,O=C(Nc1ccc(Oc2ccc(Cl)cc2)c(Cl)c1)c1cc(I)cc(I)c1O,inactive
9,CCC(CN)=C(c1ccccc1)c1ccccc1,4.36 µM (active)
10,CCCCN1C(=O)[C@@H]([C@H](O)C2CCCCC2)NC(=O)C12CCN(Cc1ccc(Oc3ccc(C(=O)O)cc3)cc1)CC2,inactive
11,CCc1cc(SCc2sc(-c3ccc(C(F)(F)F)cc3)nc2CN2CCN(c3ccc(OC)cc3)CC2)ccc1OCC(=O)O,inactive
12,Cc1cccc(CN2CCN(C(c3ccccc3)c3ccc(Cl)cc3)CC2)c1 (stereo unspecified),3.09 µM (active)
13,CCCCCCCC[P+](CCCCCCCC)(CCCCCCCC)CCCCCCCC,0.141 µM (active)
14,Nc1nc2ccccc2n1Cc1ccc(F)cc1,0.692 µM (active)
15,Cc1ccc(-n2nc(C(C)(C)C)cc2NC(=O)Nc2ccc(OCCN3CCOCC3)c3ccccc23)cc1,15.5 µM (active)
16,CSc1ccc2c(c1)C(N1CCN(C)CC1)Cc1ccccc1S2 (stereo unspecified),1.74 µM (active)
17,C[C@@H]1C[C@H]2[C@@H]3CCC4=CC(=O)C=C[C@]4(C)[C@@]3(Cl)[C@@H](O)C[C@]2(C)[C@@]1(OC(=O)c1ccco1)C(=O)CCl,3.89 µM (active)
18,Nc1c2ccccc2nc2ccccc12,700 nM (active) and 11 µM (active)
19,CC(C)c1ccc2c(c1)CC[C@H]1[C@](C)(CN)CCC[C@]21C,1.26 µM (active)
20,Nc1ccc(N)c2ccccc12,3.99 µM (active)
21,CCc1cc(Cc2cc(CC)cc(C(C)(C)C)c2O)c(O)c(C(C)(C)C)c1,inactive
22,C[C@@H](NCCCc1cccc(C(F)(F)F)c1)c1cccc2ccccc12,0.0389 µM (active)

# From PubChem BioAssay (Tox21)
